# In PubChem BioAssay (EPA / NIEHS):
# Results filed as inconclusive are left out. The source made the active and inactive calls. Rule for the calls: active = hit-call score of the fitted dose curve at least 0.9, where 1 is the maximum; inconclusive = response in the unintended direction; inactive = score below 0.9.
# Columns and labels:
# [1] = target: human Dopamine Receptor D4.4 (DRD4.4), DRD4 (gene 1815) (UniProt P21917); assay: NVS_GPCR_hDRD4.4: NovaScreen (NVS) G Protein-Coupled Receptor Assay for human Dopamine Receptor D4.4 (DRD4.4) (AID 2283264)
# Summary of the method: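 Radioligand displacement on human DRD4.4 from CHO-derived membranes, 1 hour incubation, bound counts read by filtration and scintillation. Primary screen in duplicate at 25 uM; actives followed up in concentration series.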
# [2] = target: human Dopamine Receptor D2 (DRD2), DRD2 (gene 1813) (UniProt P14416); assay: NVS_GPCR_hDRD2s: NovaScreen (NVS) G Protein-Coupled Receptor Assay for human Dopamine Receptor D2 (DRD2) (AID 2283266)
# Summary of the method: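 Radioligand displacement used human DRD2 membranes extracted from CHO cells and was read by filter-based scintillation counting after 1.5 hours. Primary screening was in duplicate at 25 uM. Loss of signal versus DMSO was fitted, with concentration series in follow-up.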
# [3] = target: human Endothelin Receptor Type B (ETB), EDNRB (gene 1910) (UniProt P24530); assay: NVS_GPCR_hETB: NovaScreen (NVS) G Protein-Coupled Receptor Assay for human Endothelin Receptor Type B (ETB) (AID 2283267)
# Summary of the method: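 Human astrocytoma cell membranes; radioligand competitive binding read by filter scintillation counting 4 hours after dosing. Single-concentration duplicate screen at 25 uM, then singleton concentration-response up to 50 uM; loss of signal versus DMSO.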
# [4] = target: Muscarinic acetylcholine receptor M1 (Homo sapiens) (UniProt P11229); assay: NVS_GPCR_hM1: NovaScreen (NVS) G Protein-Coupled Receptor Assay for human Muscarinic, M1 Receptor (AID 2283270)
# Procedure: (§1) NVS_GPCR_hM1 is a biochemical, single-readout assay that uses extracted gene-proteins from CHO in a cell-free assay. Measurements were taken 1 hour after chemical dosing in a 96-well plate.NVS_GPCR_hM1 is one of one assay component(s) measured or calculated from the NVS_GPCR_hM1 assay. It is designed to make measurements of radioligand binding, a form of binding reporter, as detected with scintillation counting signals by Filter-based radiodetection technology.Data from the assay component NVS_GPCR_hM1 was analyzed into 1 assay endpoint. This assay endpoint, NVS_GPCR_hM1, was analyzed in the positive analysis fitting direction relative to DMSO as the negative control and baseline of activity. Using a type of binding reporter, loss-of-signal activity can be used to understand changes in the binding as they relate to the gene CHRM1. Furthermore, this assay endpoint can be referred to as a primary readout, because the performed assay has only produced 1 assay endpoint. To generalize the intended target to other relatable targets, this assay endpoint is annotated to the gpcr intended target family, where the subfamily is rhodopsin-like receptor.
# (§2) Binding assays used specific radioligands (tritiated, iodinated) with non-radioactive competitive displacement ligands in agonist or antagonist protocols (as indicated) and various reference compounds and inhibitors to titrate specific binding to receptors and transporters. Most enzyme assays (CYPs, kinases, phosphatases, proteases, HDACs) used recombinant protein and specific substrates (fluorescence mostly, some colorimetric and radioactive) and inhibitors, followed by a biochemical separation of substrate and product. All assays for the biochemical HTS were initially run in duplicate at a single concentration (10 uM for CYP450 assays and 25 uM for all others). […] Each assay was run with positive and negative controls, and concurrent controls on every plate. The follow-up (secondary) screen tested active chemical-pairs in concentration series, as well as a few additional assays not tested in the primary screen, some selected negative inactives, and several cases re-run in the concentration series for confirmatory purposes.
# [5] = target: Muscarinic acetylcholine receptor M3 (Homo sapiens) (UniProt P20309); assay: NVS_GPCR_hM3: NovaScreen (NVS) G Protein-Coupled Receptor Assay for human Muscarinic, M3 Receptor (AID 2283272)
# Procedure: as §1, with “NVS_GPCR_hM3” for “NVS_GPCR_hM1”, “plate.NVS_GPCR_hM3” for “plate.NVS_GPCR_hM1”, “NVS_GPCR_hM3,” for “NVS_GPCR_hM1,”, “CHRM3.” for “CHRM1.”
# as §2
# [6] = target: D(1A) dopamine receptor (Homo sapiens) (UniProt P21728); assay: NVS_GPCR_hDRD1: NovaScreen (NVS) G Protein-Coupled Receptor Assay for human Dopamine Receptor D1 (DRD1) (AID 2283269)
# Summary of the method: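 Cell-free competition with radioligand, filter-trapped and scintillation-counted 1 h post-dose, using HEK293-derived human D1 preparation. Duplicate single-point testing at 25 uM first, then concentration series for actives; DMSO served as baseline, loss-of-signal scored.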
# [7] = target: human Endothelin Receptor Type A (ETA), EDNRA (gene 1909) (UniProt P25101); assay: NVS_GPCR_hETA: NovaScreen (NVS) G Protein-Coupled Receptor Assay for human Endothelin Receptor Type A (ETA) (AID 2283265)
# Procedure: as §1, with “NVS_GPCR_hETA” for “NVS_GPCR_hM1”, “Human neuroblastoma cells (SH-SY5Y)” for “CHO”, “3 hours” for “1 hour”, “plate.NVS_GPCR_hETA” for “plate.NVS_GPCR_hM1”, “NVS_GPCR_hETA,” for “NVS_GPCR_hM1,”, “EDNRA.” for “CHRM1.”
# (§3) Binding assays used specific radioligands (tritiated, iodinated) with non-radioactive competitive displacement ligands in agonist or antagonist protocols (as indicated) and various reference compounds and inhibitors to titrate specific binding to receptors and transporters. Most enzyme assays (CYPs, kinases, phosphatases, proteases, HDACs) used recombinant protein and specific substrates (fluorescence mostly, some colorimetric and radioactive) and inhibitors, followed by a biochemical separation of substrate and product. All assays for the biochemical HTS were initially run in duplicate at a single concentration (10 uM for CYP450 assays and 25 uM for all others). […]
# [8] = target: human Leukotriene B4 Receptor 1 (LTB4-BLT1), LTB4R (gene 1241) (UniProt Q15722); assay: NVS_GPCR_hLTB4_BLT1: NovaScreen (NVS) G Protein-Coupled Receptor Assay for human Leukotriene B4 Receptor 1 (LTB4-BLT1) (AID 2283271)
# Summary of the method: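 Radioligand displacement binding on receptor extracted from human neutrophils, cell-free, 1 h after dosing; filter-based scintillation counting. Primary screen in duplicate at 25 uM, actives retested in concentration-response up to 50 uM; loss of signal versus DMSO.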
# [9] = target: human Histamine 1 Receptor (H1), HRH1 (gene 3269) (UniProt P35367); assay: NVS_GPCR_hH1: NovaScreen (NVS) G Protein-Coupled Receptor Assay for human Histamine 1 Receptor (H1) (AID 2283268)
# Procedure: NVS_GPCR_hH1 is a biochemical, single-readout assay that uses extracted gene-proteins in a cell-free assay. Measurements were taken 1 hour after chemical dosing in a 96-well plate.NVS_GPCR_hH1 is one of one assay component(s) measured or calculated from the NVS_GPCR_hH1 assay. It is designed to make measurements of radioligand binding, a form of binding reporter, as detected with scintillation counting signals by Filter-based radiodetection technology.Data from the assay component NVS_GPCR_hH1 was analyzed into 1 assay endpoint. This assay endpoint, NVS_GPCR_hH1, was analyzed in the positive analysis fitting direction relative to DMSO as the negative control and baseline of activity. […] Furthermore, this assay endpoint can be referred to as a primary readout, because the performed assay has only produced 1 assay endpoint. […]
# as §3, with “product.” for “product. All assays for the biochemical HTS were initially run in duplicate at a single concentration (10 uM for CYP450 assays and 25 uM for all others).”
# [10] = target: Type-1 angiotensin II receptor (Homo sapiens) (UniProt P30556); assay: NVS_GPCR_hAT1: NovaScreen (NVS) G Protein-Coupled Receptor Assay for human Angiotensin II receptor type 1 (AT1) (AID 2283263)
# Summary of the method: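 Membranes from KAN-TS cells; radioligand competitive displacement, 3 h, filtration and scintillation counting. Single-point duplicate screen at 25 uM, then concentration-response up to 50 uM for hits; loss of signal fitted versus DMSO.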
# D(1A) dopamine receptor (Homo sapiens), sequence (P21728 whole entry, looked up): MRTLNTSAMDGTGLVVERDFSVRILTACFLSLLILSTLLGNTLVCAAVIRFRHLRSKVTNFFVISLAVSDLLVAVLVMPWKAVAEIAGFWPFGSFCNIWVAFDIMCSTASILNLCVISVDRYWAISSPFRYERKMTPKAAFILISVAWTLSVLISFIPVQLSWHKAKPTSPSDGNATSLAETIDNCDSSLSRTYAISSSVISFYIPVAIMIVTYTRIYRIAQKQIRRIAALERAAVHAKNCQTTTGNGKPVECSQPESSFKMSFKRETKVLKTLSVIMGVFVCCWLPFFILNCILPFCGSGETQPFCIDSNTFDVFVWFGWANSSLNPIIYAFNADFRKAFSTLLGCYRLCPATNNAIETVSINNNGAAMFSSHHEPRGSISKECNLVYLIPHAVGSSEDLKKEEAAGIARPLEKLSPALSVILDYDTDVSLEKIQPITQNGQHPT
# human Dopamine Receptor D2 (DRD2), DRD2 (gene 1813), sequence (P14416 whole entry, looked up): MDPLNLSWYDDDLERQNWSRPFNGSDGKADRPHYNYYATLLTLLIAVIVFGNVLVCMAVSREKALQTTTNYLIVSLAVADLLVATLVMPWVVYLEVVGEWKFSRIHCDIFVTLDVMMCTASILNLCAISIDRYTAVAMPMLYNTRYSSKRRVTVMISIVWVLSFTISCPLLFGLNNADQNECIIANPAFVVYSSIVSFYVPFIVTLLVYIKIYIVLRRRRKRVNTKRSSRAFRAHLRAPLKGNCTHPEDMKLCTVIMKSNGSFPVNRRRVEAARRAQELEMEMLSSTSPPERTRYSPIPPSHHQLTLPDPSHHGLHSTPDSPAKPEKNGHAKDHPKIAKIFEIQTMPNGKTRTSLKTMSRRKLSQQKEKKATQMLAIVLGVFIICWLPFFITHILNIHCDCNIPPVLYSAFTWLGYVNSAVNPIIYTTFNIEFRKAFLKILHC
# Type-1 angiotensin II receptor (Homo sapiens), sequence (P30556 whole entry, looked up): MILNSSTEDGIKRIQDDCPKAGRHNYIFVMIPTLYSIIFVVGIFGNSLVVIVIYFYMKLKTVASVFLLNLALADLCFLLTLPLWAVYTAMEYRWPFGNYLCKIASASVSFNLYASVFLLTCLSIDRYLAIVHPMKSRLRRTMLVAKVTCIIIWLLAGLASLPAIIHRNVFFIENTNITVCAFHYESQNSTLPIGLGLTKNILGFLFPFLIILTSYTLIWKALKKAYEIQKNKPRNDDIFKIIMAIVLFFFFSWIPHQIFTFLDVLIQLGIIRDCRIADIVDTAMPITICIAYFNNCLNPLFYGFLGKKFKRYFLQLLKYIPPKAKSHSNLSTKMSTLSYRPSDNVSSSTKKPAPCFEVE
# human Endothelin Receptor Type A (ETA), EDNRA (gene 1909), sequence (P25101 whole entry, looked up): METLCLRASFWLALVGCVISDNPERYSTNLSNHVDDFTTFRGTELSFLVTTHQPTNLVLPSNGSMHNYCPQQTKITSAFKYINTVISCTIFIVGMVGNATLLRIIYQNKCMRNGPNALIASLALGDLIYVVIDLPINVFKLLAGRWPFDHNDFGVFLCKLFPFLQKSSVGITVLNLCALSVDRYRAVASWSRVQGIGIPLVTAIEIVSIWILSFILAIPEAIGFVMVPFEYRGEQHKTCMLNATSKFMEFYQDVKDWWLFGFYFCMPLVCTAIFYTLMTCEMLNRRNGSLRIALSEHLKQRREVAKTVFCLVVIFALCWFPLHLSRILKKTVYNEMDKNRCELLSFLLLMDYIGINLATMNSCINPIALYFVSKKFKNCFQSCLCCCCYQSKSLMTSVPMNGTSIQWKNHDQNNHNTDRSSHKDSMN
# Muscarinic acetylcholine receptor M3 (Homo sapiens), sequence (P20309 whole entry, looked up): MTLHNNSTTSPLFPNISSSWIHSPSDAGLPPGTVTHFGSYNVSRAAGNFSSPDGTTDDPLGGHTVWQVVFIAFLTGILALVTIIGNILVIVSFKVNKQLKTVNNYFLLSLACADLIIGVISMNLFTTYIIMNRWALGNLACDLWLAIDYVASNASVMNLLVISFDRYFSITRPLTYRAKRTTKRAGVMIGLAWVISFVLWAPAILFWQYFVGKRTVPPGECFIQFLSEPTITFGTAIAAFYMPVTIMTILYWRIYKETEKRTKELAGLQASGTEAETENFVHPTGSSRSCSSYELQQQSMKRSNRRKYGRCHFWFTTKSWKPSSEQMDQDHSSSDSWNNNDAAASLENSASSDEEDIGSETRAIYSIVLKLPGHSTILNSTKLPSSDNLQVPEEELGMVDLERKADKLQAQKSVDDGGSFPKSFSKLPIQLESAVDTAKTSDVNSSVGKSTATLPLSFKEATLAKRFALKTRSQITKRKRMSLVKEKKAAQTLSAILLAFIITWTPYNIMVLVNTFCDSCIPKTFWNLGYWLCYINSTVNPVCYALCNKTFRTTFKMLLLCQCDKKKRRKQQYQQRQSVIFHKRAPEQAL
# human Endothelin Receptor Type B (ETB), EDNRB (gene 1910), sequence (P24530 whole entry, looked up): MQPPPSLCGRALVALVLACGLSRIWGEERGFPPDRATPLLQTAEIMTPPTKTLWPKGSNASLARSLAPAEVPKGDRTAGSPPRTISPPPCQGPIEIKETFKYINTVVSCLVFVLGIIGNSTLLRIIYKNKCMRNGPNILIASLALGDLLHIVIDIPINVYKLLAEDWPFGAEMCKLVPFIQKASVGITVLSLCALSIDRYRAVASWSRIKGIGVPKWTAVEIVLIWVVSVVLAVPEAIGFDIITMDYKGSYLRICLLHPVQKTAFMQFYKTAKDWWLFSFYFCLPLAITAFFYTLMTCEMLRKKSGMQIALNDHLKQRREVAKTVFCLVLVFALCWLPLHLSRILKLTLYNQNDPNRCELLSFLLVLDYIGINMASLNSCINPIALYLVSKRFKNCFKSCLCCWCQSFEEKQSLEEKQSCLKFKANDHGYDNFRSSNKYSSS
# human Dopamine Receptor D4.4 (DRD4.4), DRD4 (gene 1815), sequence (P21917 whole entry, looked up): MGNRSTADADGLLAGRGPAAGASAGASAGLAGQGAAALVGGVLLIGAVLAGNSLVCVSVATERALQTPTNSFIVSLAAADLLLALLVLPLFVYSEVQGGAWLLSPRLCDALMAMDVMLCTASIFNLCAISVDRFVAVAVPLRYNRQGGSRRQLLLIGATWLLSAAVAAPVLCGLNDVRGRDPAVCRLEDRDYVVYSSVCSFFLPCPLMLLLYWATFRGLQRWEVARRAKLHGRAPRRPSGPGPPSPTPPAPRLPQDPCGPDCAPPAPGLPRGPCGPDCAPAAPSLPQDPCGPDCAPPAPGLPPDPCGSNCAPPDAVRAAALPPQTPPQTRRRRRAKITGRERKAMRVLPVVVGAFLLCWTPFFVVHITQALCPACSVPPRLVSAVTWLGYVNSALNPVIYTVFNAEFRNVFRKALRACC
# Muscarinic acetylcholine receptor M1 (Homo sapiens), sequence (P11229 whole entry, looked up): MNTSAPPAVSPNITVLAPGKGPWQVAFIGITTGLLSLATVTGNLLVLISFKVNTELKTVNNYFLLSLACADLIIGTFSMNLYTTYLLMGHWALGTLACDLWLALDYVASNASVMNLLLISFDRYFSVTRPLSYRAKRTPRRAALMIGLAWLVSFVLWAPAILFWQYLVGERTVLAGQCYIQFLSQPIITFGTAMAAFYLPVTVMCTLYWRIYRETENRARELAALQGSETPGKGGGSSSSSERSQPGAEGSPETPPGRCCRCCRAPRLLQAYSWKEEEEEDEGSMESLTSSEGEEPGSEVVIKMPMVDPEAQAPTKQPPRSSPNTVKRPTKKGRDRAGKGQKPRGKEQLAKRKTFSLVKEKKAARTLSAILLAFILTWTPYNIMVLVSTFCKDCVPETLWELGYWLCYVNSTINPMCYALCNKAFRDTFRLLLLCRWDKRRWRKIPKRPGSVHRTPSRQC
# human Histamine 1 Receptor (H1), HRH1 (gene 3269), sequence (P35367 whole entry, looked up): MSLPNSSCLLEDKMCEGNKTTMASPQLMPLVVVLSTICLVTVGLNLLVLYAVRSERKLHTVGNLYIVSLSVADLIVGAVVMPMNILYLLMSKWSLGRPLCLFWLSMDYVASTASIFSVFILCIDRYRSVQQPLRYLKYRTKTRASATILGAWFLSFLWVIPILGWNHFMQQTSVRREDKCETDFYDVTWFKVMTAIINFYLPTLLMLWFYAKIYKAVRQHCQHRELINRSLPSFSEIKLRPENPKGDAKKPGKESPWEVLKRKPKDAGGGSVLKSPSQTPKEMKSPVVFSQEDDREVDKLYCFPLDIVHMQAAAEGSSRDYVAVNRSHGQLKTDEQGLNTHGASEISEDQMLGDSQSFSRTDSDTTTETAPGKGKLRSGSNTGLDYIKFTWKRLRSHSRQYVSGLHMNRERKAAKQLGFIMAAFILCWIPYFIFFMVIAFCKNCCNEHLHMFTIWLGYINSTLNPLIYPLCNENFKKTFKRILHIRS
# human Leukotriene B4 Receptor 1 (LTB4-BLT1), LTB4R (gene 1241), sequence (Q15722 whole entry, looked up): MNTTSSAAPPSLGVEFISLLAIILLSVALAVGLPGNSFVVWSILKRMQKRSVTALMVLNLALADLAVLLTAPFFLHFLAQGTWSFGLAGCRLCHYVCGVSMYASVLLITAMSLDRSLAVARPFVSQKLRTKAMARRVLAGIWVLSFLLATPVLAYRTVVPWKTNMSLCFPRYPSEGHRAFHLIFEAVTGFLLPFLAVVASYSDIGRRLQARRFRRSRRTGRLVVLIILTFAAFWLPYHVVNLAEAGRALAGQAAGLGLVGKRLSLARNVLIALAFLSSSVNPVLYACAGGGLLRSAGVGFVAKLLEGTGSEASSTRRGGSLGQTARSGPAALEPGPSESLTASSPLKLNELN
structure (smiles),measurement,setting,value
Cc1cc(N=Nc2ccccc2C)ccc1N,AC50,[1],25000 nM (active)
N#CC(Br)Br,outcome,[2],inactive
same,outcome,[3],inactive
O=C(Oc1ccc(Br)cc1)N1CCN2CCC1CC2,AC50,[4],12500 nM (active)
same,AC50,[5],19400 nM (active)
O=C(N[C@H](c1ccccc1)[C@@H]1CN2CCC1CC2)c1c(Cl)ccc(C(F)(F)F)c1Cl,AC50,[6],37500 nM (active)
same,outcome,[4],inactive
CCC(C)c1ccc(O)cc1 (stereo not drawn),outcome,[7],inactive
N#CC(Br)(Br)C(N)=O,outcome,[6],inactive
C[C@]12C=CC3=C4CCC(=O)C=C4CC[C@H]3[C@@H]1CC[C@@H]2O,outcome,[3],inactive
same,outcome,[8],inactive
[O-][Cl+]O,outcome,[2],inactive
Cc1cccc(N)c1N,AC50,[6],12100 nM (active)
O=[N+]([O-])c1ccc(Oc2ccc(Cl)cc2Cl)cc1,outcome,[6],inactive
CCCCCOC(=O)c1ccccc1C(=O)OCCCCC,outcome,[5],inactive
CCOC(=O)[C@]1(c2ccccc2)Oc2ccccc2[C@@H]1N,AC50,[1],48.1 nM (active)
same,AC50,[2],32.3 nM (active)
same,AC50,[9],471 nM (active)
same,AC50,[6],2660 nM (active)
same,AC50,[4],6040 nM (active)
same,AC50,[5],13300 nM (active)
CCC[CH2][Sn]([Cl])([CH2]CCC)[CH2]CCC,AC50,[10],1780 nM (active)
same,AC50,[1],1830 nM (active)
same,AC50,[7],695 nM (active)
same,AC50,[2],525 nM (active)
same,AC50,[3],15100 nM (active)
same,AC50,[9],1420 nM (active)
same,AC50,[6],445 nM (active)
same,AC50,[4],1860 nM (active)
same,AC50,[5],1440 nM (active)
OCCCBr,outcome,[3],inactive
CCCCCCCCn1sccc1=O,AC50,[10],10900 nM (active)
same,AC50,[2],26000 nM (active)
same,AC50,[6],1320 nM (active)
[Cl-].[Cl-].[Hg+2],AC50,[10],10700 nM (active)
same,AC50,[1],1760 nM (active)
same,AC50,[7],6760 nM (active)
same,AC50,[2],354 nM (active)
same,AC50,[3],19000 nM (active)
same,AC50,[6],193 nM (active)
same,AC50,[4],1470 nM (active)
same,AC50,[5],579 nM (active)
COP(=S)(OC)SCN1C(=O)c2ccccc2C1=O,AC50,[6],16800 nM (active)
